# Experimental data published in PubChem BioAssay AID793 (The Scripps Research Institute Molecular Screening Center, 2007).
# Out of some 140,000 compounds screened, about 1,400 (1%) were called active. This excerpt belongs to a sample that is enriched for actives. A number with no mark means an inactive call. No stated cut-off is given here; in the data, active means inhibition above about 17%; inactive means the rest.
# Molecular target: Neuropeptide Y receptor type 2 (Homo sapiens) (UniProt P49146)
# Sequence (P49146 whole entry, looked up): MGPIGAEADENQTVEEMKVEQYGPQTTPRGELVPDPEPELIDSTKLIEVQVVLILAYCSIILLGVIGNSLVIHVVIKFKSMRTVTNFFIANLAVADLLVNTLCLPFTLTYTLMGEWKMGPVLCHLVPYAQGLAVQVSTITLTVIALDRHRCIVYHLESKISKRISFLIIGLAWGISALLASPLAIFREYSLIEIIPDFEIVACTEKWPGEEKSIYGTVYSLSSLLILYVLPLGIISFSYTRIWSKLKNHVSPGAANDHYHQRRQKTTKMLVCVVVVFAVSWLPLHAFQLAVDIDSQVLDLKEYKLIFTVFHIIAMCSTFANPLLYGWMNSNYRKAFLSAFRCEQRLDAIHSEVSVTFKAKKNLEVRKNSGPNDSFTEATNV
# Experiment: NPY-Y2 receptor antagonists, primary screen, cell-based (AID 793);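 further: 0% = vehicle with agonist challenge and 100% = reference antagonist with challenge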
# Conditions: NPY-Y2 expressing cells, antagonist mode; at 2.7 µM; stronger effect = higher value
row,Structure (SMILES),inhibition
1,CC(C)(C)NC(=O)NC(=O)COC(=O)Cn1c(C(F)(F)F)nc2ccccc21,6.71%
2,COc1ccc(-c2noc(-c3ccc(C)cc3)n2)cc1,2.85%
3,CCOC(=O)NCc1ccc2c(c1)OCO2,4.28%
4,COc1ccc(Cn2c(-c3ccc(Cl)cc3)c[n+]3ccccc23)cc1,1.35%
5,NC(=O)CC[C@@H]1NC(=O)[C@H](CO)NC(=O)c2cc([N+](=O)[O-])cc(I)c2NCC[C@@H](C(N)=O)NC1=O,0.11%
6,Cc1cccc(OCCNC(=O)CSc2ccc(C(F)(F)F)cc2[N+](=O)[O-])c1,12.7%
7,CSCc1ccc(C(=O)Nc2cc(C)cc(C)c2)cc1,3.07%
8,Cc1cc(C(=O)N/N=C/c2cc([N+](=O)[O-])cc(C)c2O)n[nH]1,9.9%
9,CCC(C)(C)NC(=O)c1cc([N+](=O)[O-])ccc1N1CCCCC1,0.52%
10,O=C(Nc1nnc(SCc2ccc(Cl)cc2Cl)s1)C1COc2ccccc2O1 (stereo not given),-1.05%
11,COc1ccc2[nH]c3c(=O)n(Cc4ccco4)cnc3c2c1,3.41%
12,COc1ccc(C2CC(=O)Nc3sc(=N)c4c(N)c(C#N)c(N)nc4c32)cc1OC (stereo not given),86.1% (active)
13,O=C(Nc1nnc(CCc2ccccc2)s1)C1CCCO1 (stereo not given),3.28%
14,CC1CCN(C(=O)c2ccc(S(=O)(=O)Cc3cc(F)ccc3F)c([N+](=O)[O-])c2)CC1,-1.09%
15,Cc1cc(C)nc(NC(=O)c2cccc([N+](=O)[O-])c2)c1,2.05%
16,Cc1ccc(S(=O)(=O)N(Cc2ccc(Cl)cc2)c2ccccc2C(=O)NCc2cccnc2)cc1,35% (active)
17,O=C(NCc1cccnc1)c1cccnc1Sc1ccc(Cl)cc1,-0.63%
18,Cc1nc(Cl)c2oc3ccccc3c2n1,4.04%
19,CCC1S/C(=N/N=C/c2ccco2)NC1=O (stereo not given),2.82%
20,N#Cc1ccc(N2Cc3ccccc3/C2=N/C(=O)Nc2ccc(Cl)cc2)cc1,108% (active)
21,CC(C)CNC(=S)NC(=O)c1ccc(Cl)cc1,6.88%
22,N/C(=N\OC(=O)CCc1ccccc1)c1ccc(Cl)cc1,4.22%
23,Cc1ccccc1N1CCN(CCCOc2ccc3c(C)cc(=O)oc3c2)CC1,22.1% (active)
24,CCCc1nc(SCC(=O)Nc2ccccc2OC)c2c(=O)n(C)c(=O)n(C)c2n1,21.6% (active)

row,Structure (SMILES),inhibition
1,O=C(CCN1C(=O)c2ccccc2C1=O)NNC(=O)c1ccc(Cl)cc1Cl,0.71%
2,CCCOc1ccc(C(=O)C(CCC(CNCC)C(=O)c2ccc(OCCC)cc2)CNCC)cc1 (stereo not given),30.9% (active)
3,Nc1nonc1-c1nc2ccccc2n1CCC(=O)O,3.2%
4,O=C(Nc1ccccc1N1CCCCC1)c1cccc(F)c1,8.36%
5,CCCCN(CC)C(=O)c1ccccc1Oc1ccccc1,9.08%
6,COc1ccc(OCCCC(=O)NCCc2ccccc2)cc1,4.05%
7,CCOC(=O)COc1ccc([N+](=O)[O-])cc1,1.59%
8,Cc1cc(SCC(=O)c2ccccc2)nc(SCC(=O)c2ccccc2)n1,13.8%
9,CCCc1[nH]nc2c1C(c1ccc(Br)s1)C(C#N)=C(N)O2 (stereo not given),53.5% (active)
10,CC(=O)Oc1ccc2c(C)c(CC(C)O)c(=O)oc2c1 (stereo not given),2.41%
11,CCc1nc(Nc2ccc3nccnc3c2)c2oc3ccccc3c2n1,-2.05%
12,O=C(NC1CC1)c1cccc(Br)c1,1.02%
13,Cc1ccccc1OC(=O)Cn1c(C(F)(F)F)nc2ccccc21,20.2% (active)
14,C=CCn1c(=N)n(CC(O)COc2ccc(OC)cc2)c2ccccc21 (stereo not given),10.5%
15,Cc1ccc(N(NC(=O)C(C)(C)O)C(=O)c2ccccc2)cc1C,2.31%
16,CCOC(=O)C1=C(C)NC(=O)NC1c1ccccc1 (stereo not given),0.94%
17,Cc1cc(-c2n[nH]c(=S)n2-c2ccc(C)c(C)c2)no1,3.33%
18,CCC1(CC)Cc2ccccc2-c2nc3ccccc3c(=O)n21,7.5%
19,CC1CCN(C(=S)NC2CC3CCC2C3)CC1 (stereo not given),1.13%
20,Cc1ccc2[nH]cc(CCNC(=O)c3ccc([N+](=O)[O-])cc3)c2c1,-0.38%
21,CCn1nc(C)c(/C=N/NC(=O)Cc2ccc(Cl)cc2)c1C,2.23%
22,Cc1ccccc1NC(=O)c1ccc(COc2ccc3c(C)cc(=O)oc3c2)cc1,1.18%
23,COc1ccnc(Oc2ccccc2)n1,1.08%
24,COc1ccc(NC(=O)c2ccc(C#CC(C)(C)O)cc2)cc1,-0.31%

row,Structure (SMILES),inhibition
1,COc1ccccc1C(=O)Nc1ccc(NC(=O)c2ccco2)c(C)c1,-1.27%
2,O=C(CC(=O)N/N=C\c1cccc(Cl)c1Cl)NCc1ccccc1,13.3%
3,COc1cccc2c(O)cc(=O)n(C)c12,1.18%
4,CCCC(O)(CCC)C(=O)NN(C(=O)CCl)c1cccc(C)c1,8.32%
5,O=C(COC(=O)Cn1cnc2ccccc21)Nc1cccc2c1C(=O)c1ccccc1C2=O,4.37%
6,Cc1ccc(Cn2c(NC(=O)c3ccco3)nc3ccccc32)cc1,15.8%
7,O=C(Nc1nnc(C2COc3ccccc3O2)o1)c1ccc(F)cc1 (stereo not given),7.93%
8,O=C(/C=C/c1cnc2ccccc2n1)NC1CCCCCC1,5.1%
9,Cc1nc2nc3c(cn2n1)C(=O)CC(c1ccccc1)C3 (stereo not given),2.84%
10,CC(=O)NC(C)c1nc2ccccc2n1Cc1ccccc1F (stereo not given),2.02%
11,O=C(NCCCO)/C(=C\C=C\c1ccccc1)NC(=O)c1ccccc1Cl,1.12%
12,COc1ccc(Cl)cc1NC(=O)COC(=O)C(CC(C)C)N1C(=O)C2CC=CCC2C1=O (stereo not given),3.69%
13,COc1ccc(-c2cc(C(=O)n3cnc4ccccc43)c3ccccc3n2)cc1,58.8% (active)
14,Cc1cccc(OCC(O)Cn2c(=N)n(CCN3CCOCC3)c3ccccc32)c1 (stereo not given),19.8% (active)
15,Cc1cc(C(=O)OCC(=O)N2c3ccccc3NC(=O)C2(C)C)c(C)n1-c1ccccc1,20.1% (active)
16,N=c1c2c(-c3ccccc3)c(-c3ccccc3)oc2ncn1Cc1ccco1,20.1% (active)
17,COc1ccc(-c2nn(-c3ccccc3)cc2/C=N/Nc2ccccn2)cc1OC,9.59%
18,O=C(c1ccc(CSc2ccccc2)cc1)N1CCCCCC1,4.41%
19,COc1ccc(C)c(Cn2c(-c3nonc3N)nc3ccccc32)c1,17.5% (active)
20,COc1ccc(C2c3c(C)nn(-c4ccccc4)c3NC(=O)N2c2ccccc2)cc1 (stereo not given),0.06%
21,COc1ccc(NS(=O)(=O)c2ccc(NC(=S)NC(=O)/C=C/c3ccc(C)cc3)cc2)nn1,3.45%
22,O=C(Nc1ccc(N2C(=O)c3cccc4cccc(c34)C2=O)cc1)c1ccc(N2CCCCC2)c([N+](=O)[O-])c1,0.97%
23,CCCC(=O)Nc1cccc(NC(=S)NC(=O)C(C)Oc2ccc(Cl)cc2Cl)c1 (stereo not given),0.34%
24,COc1ccc(-c2nn(-c3ccccc3)cc2C(=O)Nc2nc(CC(C)=O)ns2)cc1,-0.9%

row,Structure (SMILES),inhibition
1,O=C(COC(=O)/C(=C/c1cccs1)c1cccs1)NCc1ccccc1Cl,5.33%
2,CCCC(C)C(=O)OCC(=O)Nc1c(Br)cc(C)cc1Br (stereo not given),3.68%
3,Cc1cc(C)c2c(-n3cccc3)c(NC(=O)OCc3ccccc3)sc2n1,24.7% (active)
4,CCN1CCC2(CC1)N=C(c1ccc(F)cc1)C(=S)N2C(=O)c1ccc(C)cc1,1.56%
5,O=[N+]([O-])c1ccc(N2CCN(c3ccc(O)cc3)CC2)c(Cl)c1,-2.81%
6,CN1CCN(C(=O)Cn2c(C(F)(F)F)nc3ccccc32)CC1,-1.96%
7,COc1ccccc1N(C(=O)Cn1nnc2ccccc21)C(C(=O)NCc1ccco1)c1ccc(C)o1 (stereo not given),26.2% (active)
8,FC(F)Oc1ccccc1NC(=S)Nc1cccc(Cl)c1Cl,0.76%
9,COc1ccc(C(=O)Nc2c(Cl)cc(Cl)cc2C(=O)N2CCC(C)CC2)cc1,3.91%
10,CC(Sc1nc2ccccc2c(=O)n1Cc1ccco1)C(=O)c1ccccc1 (stereo not given),6.17%
11,CCOc1ccc(NC(=O)c2ccc(CSc3nnnn3C)cc2)cc1,1.22%
12,COc1cccc(-c2ccc(C#N)c(SCC(=O)NCCc3ccc(Cl)cc3)n2)c1,18.3% (active)
13,Cc1ccc(/C=N/NC(=O)c2sccc2OCc2ccc(F)cc2)cc1,25.7% (active)
14,CCCCCNC(=O)c1cccnc1SCC(=O)Nc1ccccc1OC,1.23%
15,C=CCNC(=O)CCCOc1cccc(C)c1,1.38%
16,Cc1cccc(NC(=O)/C=C/c2ccc3c(c2)OCO3)n1,3.73%
17,CCCOC(=O)c1ccc(N2C(=O)c3ccccc3C2=O)cc1,-1.24%
18,COc1ccc(N2CCN(Cc3nnc(-c4ccccc4)o3)CC2)cc1,3.16%
19,O=C(Nc1nnc(SCc2c(Cl)cccc2Cl)s1)C1CCCO1 (stereo not given),22.4% (active)
20,Cc1cc(=O)oc2cc(OCC3CC(c4ccccc4Cl)=NO3)ccc12 (stereo not given),10.7%
21,Cc1cccc(C(=O)Nc2ccccc2N2CCN(c3ccc(F)cc3)CC2)c1,8.99%
22,CCOc1ccc(C(=O)Nc2nccs2)cc1[N+](=O)[O-],-0.69%
23,NC(=O)COc1ccc2c3c(c(=O)oc2c1)CCCCC3,0.83%
